Values joined by “and” are separate entries in the source; they are usually repeats but may differ in a detail not shown here. Identical values can stand only once. The panel holds about 83,000 compounds, 20% with a hit somewhere; the sample as a whole holds those more often.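 Single-concentration screen, 48 h exposure, 96-well plates. Endpoint: percent growth. Below 10 = active.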 Active and inactive are the calls of the source.
Columns and labels:
Experiment in all cases: NCI-60 one-dose screen, 48 h (100 = growth as untreated, 0 = no growth, -100 = all killed)
Conditions in all cases: 10 µM unless noted
HCT-15 colon = test system: HCT-15 colon
HT29 colon = test system: HT29 colon
SNB-75 CNS = test system: SNB-75 CNS
SNB-19 CNS = test system: SNB-19 CNS
U251 CNS = test system: U251 CNS
PC-3 prostate = test system: PC-3 prostate
SK-MEL-5 melanoma = test system: SK-MEL-5 melanoma
UACC-62 melanoma = test system: UACC-62 melanoma
LOX IMVI melanoma = test system: LOX IMVI melanoma
SK-MEL-28 melanoma = test system: SK-MEL-28 melanoma
SK-MEL-2 melanoma = test system: SK-MEL-2 melanoma
EKVX NSCLC = test system: EKVX NSCLC
SN12C renal = test system: SN12C renal
UO-31 renal = test system: UO-31 renal
TK-10 renal = test system: TK-10 renal
ACHN renal = test system: ACHN renal
CAKI-1 renal = test system: CAKI-1 renal
A498 renal = test system: A498 renal
CCRF-CEM leukemia = test system: CCRF-CEM leukemia
MOLT-4 leukemia = test system: MOLT-4 leukemia

Structure (SMILES)	growth (HCT-15 colon)	growth (HT29 colon)	growth (SNB-75 CNS)	growth (SNB-19 CNS)	growth (U251 CNS)	growth (PC-3 prostate)	growth (SK-MEL-5 melanoma)	growth (UACC-62 melanoma)	growth (LOX IMVI melanoma)	growth (SK-MEL-28 melanoma)	growth (SK-MEL-2 melanoma)	growth (EKVX NSCLC)	growth (SN12C renal)	growth (UO-31 renal)	growth (TK-10 renal)	growth (ACHN renal)	growth (CAKI-1 renal)	growth (A498 renal)	growth (CCRF-CEM leukemia)	growth (MOLT-4 leukemia)
CCN(CC)CCCC(C)Nc1cnc(C(=O)Nc2cc(F)cc3cccnc23)cn1 (centres undefined)	24.5% (inactive) and -32.9% (active)	11.8% (inactive) and 5.33% (active)	65.7% (inactive) and -54.3% (active)	83.1% (inactive) and -87.9% (active)	50.3% (inactive) and -76.1% (active)	61% (inactive) and -52.7% (active)	70% (inactive) and -92.2% (active)	0.997% (active) and 17.5% (inactive)	33.3% (inactive) and -48.5% (active)	63.2% (inactive) and 22.7% (inactive)	96.7% (inactive) and 50% (inactive)	73.3% (inactive) and 19.2% (inactive)	54.5% (inactive) and 1.53% (active)	29.1% (inactive) and -91.5% (active)	63.7% (inactive) and -48.8% (active)	36.6% (inactive) and -2.97% (active)	36.7% (inactive) and -38.3% (active)	63% (inactive)	19.7% (inactive) and 3.49% (active)	22% (inactive) and 10.4% (inactive)
Cc1cc(=O)[nH]c(O)c1C#N	98% (inactive) and 107% (inactive)	109% (inactive) and 116% (inactive)	72.5% (inactive) and 96.7% (inactive)	98.4% (inactive) and 94.7% (inactive)	101% (inactive) and 98.2% (inactive)	114% (inactive) and 102% (inactive)	100% (inactive) and 106% (inactive)	97.7% (inactive) and 96.5% (inactive)	98.5% (inactive) and 97.1% (inactive)	98.2% (inactive) and 157% (inactive)	108% (inactive)	99.6% (inactive) and 99.9% (inactive)	102% (inactive) and 93.7% (inactive)	87.3% (inactive) and 105% (inactive)	103% (inactive) and 92.9% (inactive)	101% (inactive) and 95.7% (inactive)	90.3% (inactive) and 60.5% (inactive)		113% (inactive) and 90.3% (inactive)	106% (inactive) and 101% (inactive)
O=C(CCc1ccc(O)cc1)N/N=C/c1cc(Br)ccc1O	28.7% (inactive)	98.4% (inactive)	79.4% (inactive)	69.6% (inactive)	49.2% (inactive)	38.8% (inactive)	45.3% (inactive)	37.7% (inactive)	21.1% (inactive)	69.5% (inactive)	80.7% (inactive)	91% (inactive)	63.7% (inactive)	19.5% (inactive)	88.9% (inactive)	27% (inactive)	18.7% (inactive)	78.5% (inactive)	13.3% (inactive)	8.16% (active)
CC1=C(/C=C/C(C)=C/C=C/C(C)=C/C(=O)Nc2ccc(O)cc2)C(C)(C)CCC1	57% (inactive)	34.6% (inactive)	57.6% (inactive)	80.2% (inactive)	66.8% (inactive)	52.2% (inactive)	43.9% (inactive)	22% (inactive)	2.64% (active)	61.7% (inactive)	78.6% (inactive)	64.7% (inactive)	39.2% (inactive)	-4.99% (active)	103% (inactive)	52.2% (inactive)	47% (inactive)	71.4% (inactive)	19.5% (inactive)	7.55% (active)
CCCCCCCCCCCCOc1ccccc1C=O	101% (inactive)	96.7% (inactive)	80.6% (inactive)	98.4% (inactive)	87.4% (inactive)	108% (inactive)	101% (inactive)	102% (inactive)	90.1% (inactive)	106% (inactive)	112% (inactive)	97% (inactive)	93.7% (inactive)	65.1% (inactive)	118% (inactive)	101% (inactive)	84.9% (inactive)		79.9% (inactive)	78.3% (inactive)
O=C1C2=C(C(=O)c3ccccc31)C(O)(S(=O)(=O)O)C(O)(S(=O)(=O)O)C1N=CC=CC21 (centres undefined)	32.3% (inactive) and 38.7% (inactive)	46.6% (inactive) and 21.4% (inactive)	61.1% (inactive) and 35.1% (inactive)	43.8% (inactive) and 48.5% (inactive)	30.3% (inactive) and 18.7% (inactive)	31.8% (inactive) and 30.2% (inactive)	26.6% (inactive) and 29.7% (inactive)	51.3% (inactive) and 45.6% (inactive)	36.7% (inactive) and 24.7% (inactive)	89.2% (inactive) and 73% (inactive)	65.2% (inactive) and 47.4% (inactive)	36.4% (inactive) and 30.5% (inactive)	34.5% (inactive) and 39.1% (inactive)	42.2% (inactive) and -0.599% (active)	71.8% (inactive) and 68.1% (inactive)	36.3% (inactive) and 32.8% (inactive)	21.9% (inactive) and 15.8% (inactive)	82.1% (inactive) and 33.9% (inactive)	25.1% (inactive) and 41.9% (inactive)	25.6% (inactive) and 48.2% (inactive)
COc1ccc(/C(C#N)=C/c2ccccn2)cc1	96.2% (inactive) and 109% (inactive)	106% (inactive) and 103% (inactive)	99.2% (inactive) and 105% (inactive)	97.9% (inactive) and 106% (inactive)	97.9% (inactive) and 101% (inactive)	104% (inactive) and 101% (inactive)	94.9% (inactive) and 99.9% (inactive)	93.8% (inactive) and 114% (inactive)	99.7% (inactive) and 115% (inactive)	107% (inactive) and 139% (inactive)	103% (inactive) and 117% (inactive)	90.1% (inactive) and 99.5% (inactive)	101% (inactive) and 115% (inactive)		104% (inactive) and 117% (inactive)	108% (inactive) and 109% (inactive)	101% (inactive) and 126% (inactive)		93% (inactive) and 102% (inactive)	96.7% (inactive) and 103% (inactive)
CCOc1ccc2nc3cc(N)ccc3c(N)c2c1	107% (inactive) and 90% (inactive)	75.7% (inactive) and 60.7% (inactive)	47.6% (inactive)	10.5% (inactive)	-12.6% (active) and 5.58% (active)	61.8% (inactive) and 75.6% (inactive)	43.2% (inactive)	73.8% (inactive)	82.5% (inactive)	75.5% (inactive) and 89.8% (inactive)	20% (inactive) and 24.6% (inactive)	57.3% (inactive) and 80% (inactive)	18.5% (inactive)	74.9% (inactive) and 63% (inactive)	117% (inactive) and 122% (inactive)		100% (inactive) and 108% (inactive)	71% (inactive) and 79.9% (inactive)	68.5% (inactive) and 54.2% (inactive)	34.9% (inactive) and 25.3% (inactive)
Oc1ccccc1C=NCC1CCC(CN=Cc2ccccc2O)CC1 (centres undefined)	7.98% (active)	17.1% (inactive)	101% (inactive)	94.6% (inactive)	78.4% (inactive)	77.8% (inactive)	92.8% (inactive)	88.7% (inactive)	80.2% (inactive)	128% (inactive)	12.8% (inactive)	109% (inactive)	91% (inactive)	72.4% (inactive)	98.2% (inactive)	-13.8% (active)		117% (inactive)	83.9% (inactive)	75.6% (inactive)

Source: PubChem BioAssay (NCI)
